High-throughput results as filed in PubChem BioAssay.
CtBP-E1A inh: inhibitors of CtBP/E1A interaction; AlphaScreen GST-E1A/His-CtBP binding, 1536-well; stronger effect = lower value; activity change, % (concentration not given with the values); actives 0.49% (n = 340,000); AID 651724; also: % is scaled to controls: 0 for no effect and ±100 for the full control effect
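AlphaScreen with 125 nM GST-E1A and 125 nM His-CtBP (5X stocks) in Tris pH 8.0, 300 mM NaCl, BSA, Tween 20, TCEP. Compounds preincubated 2 h at 37 deg C, then glutathione donor/nickel acceptor beads added for 1 h at 37 deg C in dark.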
Glioma ERSR ind: induces the endoplasmic reticulum stress response in human glioma cells | U87-MG GRP78 promoter luciferase reporter, 16 h | Potency, µM, inactives show at the highest dose activation, actives largely listed as activators | actives 0.02% (n = 420,000); active = well fitted curve in the direction sought with a large enough effect; inconclusive = small, poorly fitted or top-dose-only effect, or another doubt; inactive = no such curve, though single readings can be large; an effect the other way counts as inactive or inconclusive; also: potency is read from the fitted curve at half-maximal effect; series mostly up to about 76 µM; % of control where 0% means no effect; nearly all actives have a fitted effect of over 35% in size
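ERSR induction read as luciferase luminescence (Bright-Glo, 10 min at room temperature) in stably transfected human U87-MG glioma cells exposed to compounds for 16 h, using GRP78 as sensor.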
Eya2 inh: Eya2 (human) phosphatase inhibition. O00167. recombinant Eya2, OMFP fluorescence dephosphorylation (OMFP is methylfluorescein phosphate). Potency, µM (titrated, usually from 76.9 µM), without a hit: at the top dose activity, negative = inhibition, most hits filed as inhibitors. actives 0.006% (n = 330,000); active = well fitted curve in the direction sought with a large enough effect; inconclusive = small, poorly fitted or top-dose-only effect, or another doubt; inactive = no such curve, though single readings can be large; an effect the other way counts as inactive or inconclusive; also: potency is read from the fitted curve at half-maximal effect; % is scaled to controls: 0 for no effect and ±100 for the full control effect
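Eya2 protein (added as 0.2 uM solution) was preincubated with compound for 10 min at ambient temperature in 50 mM HEPES pH 7.5, 50 mM NaCl, 5 uM MgCl2, 0.05% BSA, 1 mM DTT. OMFP (added at 50 uM) then reacted 10 min; fluorescence read at 485/525 nm.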
Six1-Eya2 inh: inhibitors of human Six1/Eya2 interaction; actives 0.56% (n = 360,000); AlphaScreen GST-Six1/His-Eya2 binding, biochemical; stronger effect = lower value; Q15475+O00167; activity change, % (test concentration not listed); AID 651725; also: % is scaled to controls: 0 for no effect and ±100 for the full control effect
Target sequence (O00167 whole entry, looked up): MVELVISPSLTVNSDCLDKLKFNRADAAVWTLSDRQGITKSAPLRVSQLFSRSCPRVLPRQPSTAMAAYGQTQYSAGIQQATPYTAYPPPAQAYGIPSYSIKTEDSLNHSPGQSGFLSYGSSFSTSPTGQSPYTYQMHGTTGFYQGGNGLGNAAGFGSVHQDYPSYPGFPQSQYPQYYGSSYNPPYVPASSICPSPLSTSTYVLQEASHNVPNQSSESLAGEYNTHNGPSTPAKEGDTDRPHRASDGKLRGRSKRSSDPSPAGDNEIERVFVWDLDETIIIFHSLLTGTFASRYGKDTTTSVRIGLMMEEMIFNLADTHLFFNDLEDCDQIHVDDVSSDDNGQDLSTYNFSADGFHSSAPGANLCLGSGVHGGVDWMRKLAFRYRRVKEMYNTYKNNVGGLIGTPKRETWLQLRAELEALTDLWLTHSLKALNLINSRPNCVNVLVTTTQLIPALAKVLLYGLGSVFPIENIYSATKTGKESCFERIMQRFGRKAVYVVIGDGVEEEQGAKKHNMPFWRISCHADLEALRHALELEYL
Target sequence (Q15475 whole entry, looked up): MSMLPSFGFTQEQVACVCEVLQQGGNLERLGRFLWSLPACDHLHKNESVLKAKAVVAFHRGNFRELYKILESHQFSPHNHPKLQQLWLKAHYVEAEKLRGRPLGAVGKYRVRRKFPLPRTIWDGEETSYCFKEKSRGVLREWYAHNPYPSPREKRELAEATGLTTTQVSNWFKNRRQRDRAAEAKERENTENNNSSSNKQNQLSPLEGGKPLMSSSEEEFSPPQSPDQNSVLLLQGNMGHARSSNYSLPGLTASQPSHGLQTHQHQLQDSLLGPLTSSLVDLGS
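AlphaScreen luminescence read after one hour at 37 °C in darkness. Pin-transferred compounds met GST-Six1 and His-Eya2 protein (5X stock 250 nM/500 nM) plus glutathione donor and Ni-chelate acceptor beads (5X, 50 ug/mL).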
The depositor's hits bear a star; u = inconclusive; x = no result given. Sampled rows, rich in hits. Any-hit rate of the full collection: about 0.58%. Rule as the data show it, unless noted: active = activity change below about -65%; inconclusive = mostly about -30% to -63%; inactive = weaker than that.

SMILES	CtBP-E1A inh	Glioma ERSR ind	Eya2 inh	Six1-Eya2 inh
CCOC(=O)c1ncccc1NC(=O)CC(=O)Nc1cccnc1C(=O)OCC	x	12%	x	-95*
O=C(CSc1nnc2c(n1)[nH]c1ccccc12)Nc1ccc(S(=O)(=O)Nc2ncccn2)cc1	x	-3%	10%	-76*
O=C(N/N=C/c1ccccn1)c1cc(C2CC2)[nH]n1	-68*	-5%	4%	u
COc1cc([N+](=O)[O-])cc(/C=N/NC(=O)CSc2ccccn2)c1O	-91*	-9%	-6%	-82*
O=C(NCCN1CCOCC1)c1cnn(-c2nccc(-c3cc4ccccc4o3)n2)c1C1CC1	x	-4%	x	x
O=C1C(Cl)=C(NCCc2ccccc2)C(=O)c2ccccc21	-79*	-15%	x	-76*
COc1ccc(CC(=O)NNC(=O)c2cnccn2)cc1	x	2%	4%	-2
Cc1cc(C(=O)N/N=C/c2ccccn2)n[nH]1	x	1%	5%	-8
Cc1cc(NS(=O)(=O)c2ccc(Nc3nc(-c4sc(N)nc4C)cs3)cc2)no1	-90*	-5%	13%	-91*
Oc1cc2c(cc1CN1CCc3ccccc3C1)OCO2	-19	-2%	-1%	-12
CCOc1ccc(C(Nc2cccnc2)c2cc(Cl)c3cccnc3c2O)cc1 (centres undefined)	-68*	-7%	10%	u
O=[N+]([O-])c1cc(Cl)cc(/C=N/Nc2nc3ccccc3s2)c1O	x	u	4%	-14
Cc1ccc(C(=O)N/N=C/c2cc(Br)ccc2O)cn1	-91*	-5%	6%	-89*
N#Cc1ccccc1OCC(=O)Nc1nc(-c2ccccn2)cs1	u	1%	x	-83*
COc1ccc(S(=O)(=O)/N=C2\C=C(Nc3ccc(O)cc3)C(=O)c3ccccc32)cc1	-88*	-18%	-16%	u
Oc1ccccc1N=Nc1nc(-c2ccccc2)c(-c2ccccc2)[nH]1	u	-6%	-7%	-67*
O=C(CN1C(=O)CCC1=O)Nc1nc(-c2ccccn2)cs1	u	-2%	19%	-88*
Cc1ncc2c(c1CNC(=O)c1ccccc1F)CCN(C(=O)c1ccccc1-n1cccn1)C2	x	-4%	x	x
CN(C)c1ccc2c(c1)C(=NO)c1ccccc1-2	1	0%	x	-66*
O=C(O)Cc1cccc(=O)c(O)c1C(=O)O	u	-2%	x	-73*
CCOC(=O)c1c(C)oc2c1c(C=NCC1CCCO1)c(O)c1ccccc12 (centres undefined)	2	-3%	14%	-8
CC1(CC(=O)N/N=C/c2cc([N+](=O)[O-])c(O)cc2O)OCCO1	x	-6%	-29%	-89*
O=c1[nH]c(-c2ccccn2)nc2ccccc12	-89*	-9%	-11%	-91*
Brc1ccc(-c2nn3c(-c4ccncc4)nnc3s2)o1	x	x	-2%	x
Cc1cnc(-n2ncc(C(=O)N(C)CCc3ccccn3)c2-c2cccs2)nc1-c1ccc(F)cc1	x	-3%	x	x
SMILES	CtBP-E1A inh	Glioma ERSR ind	Eya2 inh	Six1-Eya2 inh
Oc1ccc(F)c2cccnc12	1	-12%	-1%	-81*
CC(C)c1c(C(=O)N(C)Cc2cccc3ncccc23)cnn1-c1nccc(-c2ccccc2F)n1	x	-5%	x	x
COc1ccc(Nc2nc(-c3cccs3)nc3ccccc23)cc1S(=O)(=O)N1CCOCC1	-67*	-6%	x	u
COc1cc(OC)c(OC)cc1/C=C/c1nccc2ccccc12	x	-2%	x	x
CCC1CN(CCNC(=O)c2ccc3c(c2)OCO3)Cc2cc(OC)ccc2O1 (centres undefined)	x	-3%	x	x
O=c1ccc2ccc(O)c(O)c2o1	x	41µM*	-1%	x
Cc1cnc(C)c(-c2cccc3c2OC(CNC(=O)CN2C(=O)c4ccccc4C2=O)C3)n1 (centres undefined)	x	-3%	x	x
O=C(/C=C/c1ccco1)Oc1cc(Br)cc(/C=N/NC(=O)c2ccccc2O)c1	-92*	2%	1%	-88*
COc1ccc(C(=O)NC(=S)NNC(=O)c2ccccc2C)cc1	-12	u	x	-21
COc1ccc(/C=N/NC(=O)c2[nH]c3ccc(Br)cc3c2-c2ccccc2)c(C(=O)O)c1OC	u	-8%	1%	u
CCCCCCC(O)C/C=C\CCCCCCCC(=O)O (centres undefined)	x	-2%	x	x
Cc1onc(-c2ccccc2Cl)c1C(=O)Oc1cc(N)n(S(=O)(=O)c2ccc(F)cc2)n1	u	u	-26%	-81*
COc1ccc2nc(/N=C\N(C)C)sc2c1	0	-4%	23%	3
